The source of these data is PubChem BioAssay (NCATS).

Results filed as inconclusive are left out. Entries that show only a call come without a potency. The source made the active and inactive calls. Calls follow the shape of the dose curve; as a rule, active = well fitted cell-killing curve with a large enough effect; inconclusive = small, poorly fitted or top-dose-only effect, or effect the other way; inactive = no such curve, though single readings can be large or run the other way.
Potency is read from the fitted curve at half-maximal effect.

The nature of the assay: Quantitative High-Throughput drug screen in 47 multiple myeloma cell lines against the NCATS MIPE library collection: ARP1_JJKsccF8 cell viability assay (AID 1918928; also: nearly all actives have a fitted effect of over 40% in size). As to conditions: ARP1 myeloma cells viability, CellTiter-Glo ATP, 48 h; series mostly up to 45.8 µM. From the text: PI: Beverly A. Mock Ph.D.
Laboratory of Cancer Biology and Genetics,
Center for Cancer Research, National Cancer Institute,
National Institute of Health, Bethesda, Maryland
Drug resistance and disease progression are common in multiple myeloma (MM) patients, underscoring the need for new therapeutic combinations. […] We hypothesized that effective combinations would reduce MYC expression and enhance p16 activity. […] These preclinical data identify potentially useful drug combinations for evaluation in drug-resistant MM and reveal potential mechanisms of combined drug sensitivity.
Described herein is the primary MIPE qHTS used to cherrypick compounds. Validated compounds were then further tested for potential synergistic activiy.
[1] Peat TJ, Gaikwad SM, Dubois W, Gyabaah-Kessie N, Zhang S, Gorjifard S, Phyo Z, Andres M, Hughitt VK, Simpson RM, Miller MA, Girvin AT, Taylor A, Williams D, D'Antonio N, Zhang Y, Rajagopalan A, Flietner E, Wilson K, Zhang X, Shinn P, Klumpp-Thomas C, McKnight C, Itkin Z, Chen L, Kazandijian D, Zhang J, Michalowski AM, Simmons JK, Keats J, Thomas CJ, Mock BA. Drug combinations identified by high-throughput screening promote cell cycle transition and upregulate Smad pathways in myeloma. Cancer Lett. 2023 Aug 1;568:216284. doi: 10.1016/j.canlet.2023.216284. Epub 2023 Jun 24. PMID: 37356470; PMCID: PMC10408729.
SEQUENCE No. (e.g., 1, 2, 3, etc.); […] (e.g., Cells, Incubation, Reagent, etc.); VALUE and DESCRIPTION.
1; Cells; 5 uL; white, solid bottom 1536-well Greiner assay plate.
2; Compounds; 23 nL; Kalypsis pin tool (Wako USA) equipped with a 1536-well pin head to transfer to the assay plates.
3; Incubation; 48 hours; 37C incubation.
4; Reagent;5uL; CellTiter Glo (Promega).
5; Detector; 425V; Luminescence; Viewlux PerkinElmer.
NOTES (numbers refer to Sequence numbers above)
1. The cell-based screening methods employed in this study were like those previously published. Briefly, the corresponding myeloma cell lines were screened in 1,536-well plates with 500 cells, 5-uL per well for inhibition of cell viability (assessed by measuring ATP levels with CellTiterGlo).
2. NCATS MIPE 4.0 library of approved and investigational drugs were added using the Kalypsis pin tool. Wells treated with DMSO only for 100% viability and media only cells for 0% viability were used as controls.
3. The assay plates were covered and incubated for 48 hours in a 37C, 5% CO2 incubator with controlled humidity.
4. After 48 hours, CellTilter-GloTM luminescent substrate mix (Promega) reagent was added to the assay plate and plates we incubated for 5 min at room temperature.
5. Signal was measured as median relative luminescence units on a ViewLux (PerkinElmer) multiplate reader.
[1] Heske CM, Davis MI, Baumgart JT, Wilson K, Gormally MV, Chen L, Zhang X, Ceribelli M, Duveau DY, Guha R, Ferrer M, Arnaldez FI, Ji J, Tran HL, Zhang Y, Mendoza A, Helman LJ, Thomas CJ. Matrix Screen Identifies Synergistic Combination of PARP Inhibitors and Nicotinamide Phosphoribosyltransferase (NAMPT) Inhibitors in Ewing Sarcoma. Clin Cancer Res. 2017 Dec 1;23(23):7301-7311. doi: 10.1158/1078-0432.CCR-17-1121. Epub 2017 Sep 12. PMID: 28899971; PMCID: PMC6636827.
Background: Cellular ATP, detected with luciferase, serves as a proxy for viable cell number.
Take `CCc1cc(C(N)=S)ccn1`: the Potency entry is “inactive”.

In the case of `Nc1nc(N)c2nc(CNc3ccc(C(=O)NC(CCC(=O)O)C(=O)O)cc3)cnc2n1` (stereo not given), the Potency was 0.0372 µM (active).

Take `COc1ccc2c(c1)c(CC(=O)OCC(=O)O)c(C)n2C(=O)c1ccc(Cl)cc1`: the Potency result was “inactive”.

In the case of `CCCc1nc(C)c2c(=O)[nH]c(-c3cc(S(=O)(=O)N4CCN(CC)CC4)ccc3OCC)nn12`, the Potency was 5.26 µM (active).

Take `CC[C@H](C)C(=O)O[C@H]1C[C@@H](C)C=C2C=C[C@H](C)[C@H](CC[C@@H]3C[C@@H](O)CC(=O)O3)[C@H]21`: the Potency is 23.5 µM (active).

As to `CCOCC(O)COc1ccc(NC(=O)CC[S+](C)C)cc1` (stereo not given), the Potency result is “inactive”.

As for `CCN1CCCC1CNC(=O)c1cc(S(N)(=O)=O)ccc1OC` (stereo not given), the Potency entry is “inactive”.

`CN1CCCC(n2nc(Cc3ccc(Cl)cc3)c3ccccc3c2=O)CC1` (stereo not given): the Potency is 6.62 µM (active).

With `COc1cnc(NS(=O)(=O)c2ccc(N)cc2)nc1`, the Potency result is “inactive”.

As to `CNC(=O)c1cc(Oc2ccc(NC(=O)Nc3ccc(Cl)c(C(F)(F)F)c3)cc2)ccn1`, the Potency was 23.5 µM (active).

As for `NC1(c2ccc(-c3nc4ccn5c(=O)[nH]nc5c4cc3-c3ccccc3)cc2)CCC1`, the Potency is 14.8 µM (active).

`CCn1cc(C(=O)O)c(=O)c2cc(F)c(N3CCNCC3)cc21`: the Potency is 8.33 µM (active).

As for `Nc1ccc(S(=O)(=O)Nc2ccccn2)cc1`, the Potency entry was “inactive”.

With `COC(=O)Nc1nc2ccc(S(=O)c3ccccc3)cc2[nH]1` (stereo not given), the Potency was 16.6 µM (active).

Take `Cn1c(=O)c2c(ncn2CC(O)CO)n(C)c1=O` (stereo not given): the Potency entry was “inactive”.

On to `COC(c1ccccc1)(c1ccccc1)[C@H](Oc1nc(C)cc(C)n1)C(=O)O`, for which the Potency result was “inactive”.

As to `CC(C)(C)NC(=O)[C@H]1CC[C@H]2[C@@H]3CC[C@H]4NC(=O)C=C[C@]4(C)[C@H]3CC[C@]12C`, the Potency entry was “inactive”.

Consider `CC(C)C1CCC(C(=O)N[C@H](Cc2ccccc2)C(=O)O)CC1` (stereo not given in full), for which the Potency result is “inactive”.

Regarding `COc1cc(NS(=O)(=O)c2ccc(N)cc2)nc(OC)n1`, the Potency entry was “inactive”.

For `COc1cc([C@@H]2c3cc4c(cc3[C@H](O)[C@H]3COC(=O)[C@H]23)OCO4)cc(OC)c1OC`, the Potency result is “inactive”.

Turning to `CN(Cc1cc(Br)cc(Br)c1N)C1CCCCC1`, the Potency entry is “inactive”.

In the case of `O=C(O)c1cn(C2CC2)c2cc(N3CCNCC3)c(F)cc2c1=O`, the Potency result is “inactive”.

For the compound `CCCCOc1ccc(CC(=O)NO)cc1`, the Potency was 13.2 µM (active).

Regarding `CCN[C@H]1C[C@H](C)S(=O)(=O)c2sc(S(N)(=O)=O)cc21`, the Potency result is “inactive”.

With `COc1nc(N)nc2c1ncn2[C@@H]1O[C@H](CO)[C@@H](O)[C@@H]1O`, the Potency entry is “inactive”.

In the case of `Cn1nnc2c(C(N)=O)ncn2c1=O`, the Potency result was “inactive”.

Take `CCCCS(=N)(=O)CCC(N)C(=O)O` (stereo not given): the Potency entry was “inactive”.

Consider `NC(=O)N1c2ccccc2CC(=O)c2ccccc21`, for which the Potency entry is “inactive”.

Consider `Cc1ncc([N+](=O)[O-])n1CCO`, for which the Potency entry was “inactive”.

Turning to `O=C(O)C1CCCN(CCC=C(c2ccccc2)c2ccccc2)C1` (stereo not given), the Potency entry was “inactive”.

Turning to `CCOC(=O)[C@H](CCc1ccccc1)N[C@H]1CS[C@H](c2cccs2)CN(CC(=O)O)C1=O`, the Potency was 11.8 µM (active).

Regarding `O=C(N[C@H](CO)[C@H](O)c1ccc([N+](=O)[O-])cc1)C(Cl)Cl`, the Potency result is “inactive”.

Turning to `CC1=CC(=O)c2ccccc2C1=O`, the Potency is 16.6 µM (active).

Turning to `COc1cc2ncnc(Nc3cccc(Cl)c3)c2cc1OC`, the Potency is 26.4 µM (active).

For the compound `CN1CCN(c2c(F)cc3c(=O)c(C(=O)O)cn(CCF)c3c2F)CC1`, the Potency entry was “inactive”.

Take `Nc1[nH]c(=O)ncc1F`: the Potency result was “inactive”.

Turning to `CNCC[C@H](Oc1cccc2ccccc12)c1cccs1`, the Potency was 18.7 µM (active).

With `CC[C@H](NC(C)C)[C@H](O)c1ccc(O)c2[nH]c(=O)ccc12`, the Potency entry is “inactive”.

Turning to `CCCc1cc(C(N)=S)ccn1`, the Potency result is “inactive”.

In the case of `CC1=NN(c2ccccc2)C(=O)C1`, the Potency entry is “inactive”.
